Measurements reported in PubChem BioAssay AID651635 (National Center for Advancing Translational Sciences (NCATS), 2012).
The whole screen tested about 400,000 compounds, of which about 1,900 (0.47%) were called active. Where a call stands in place of a potency, no number is given. Another 14% or so got no clear call; they are omitted. The sample as a whole holds a higher share of actives than the screen did. Unmarked numbers belong to inactive results. The call rests on the fitted dose curve; in most records, active means well fitted cell-killing curve with a large enough effect; inconclusive means small, poorly fitted or top-dose-only effect, or effect the other way; inactive means no such curve, though single readings can be large or run the other way.

assay: Viability Counterscreen for Primary qHTS for Inhibitors of ATXN expression; settings: S2 cells (HEK-293 line with an ATXN2-luciferase reporter) viability, CellTiter-Fluor protease fluorescence, 24 h; series mostly up to 56.7 µM; further: nearly all actives have a fitted effect of over 40% in size
Potency means the concentration at half of the fitted maximal effect.

| Compound | Potency | activity change, negative = cytotoxicity |
| --- | --- | --- |
| Cc1ccccc1-c1ccc2c(c1)O[C@@H](CN(C)Cc1ccc(C(=O)O)cc1)[C@@H](C)CN([C@H](C)CO)S2(=O)=O | inactive | – |
| CCOC(=O)Cc1cccc(-c2cc(CCCCCCc3ccc(O[C@H]4O[C@H](COC(C)=O)[C@@H](OC(C)=O)[C@H](OC(C)=O)[C@@H]4OC(C)=O)c(-c4cccc(CC(=O)OCC)c4)c3)ccc2O[C@H]2O[C@H](COC(C)=O)[C@@H](OC(C)=O)[C@H](OC(C)=O)[C@@H]2OC(C)=O)c1 | inactive | – |
| Cn1c(=O)[nH]c(=O)c2c1nc(N1CCN(CCO)CC1)n2CCSc1nc2ccccc2s1 | inactive | – |
| COc1ccc(C(C#N)=C2C=CC(=NO)c3ccccc32)cc1 | inactive | – |
| CC(Oc1ccccc1)C(=O)N[C@@H]1C(=O)N2[C@@H]1SC(C)(C)[C@@H]2C(=O)O (some centres not stated) | inactive | – |
| CN(C)CCNC(=O)c1ccc(-c2cn3c(-c4ccc(Oc5ccccc5)cc4)cnc3cn2)cc1 | inactive | – |
| CC[n+]1cc(C)ccc1/C=C/c1ccc(N(C)C)cc1 | 25.1 µM (active) | – |
| Cn1c(=O)[nH]c(=O)c2c1nc(N1CCN(C(c3ccccc3)c3ccccc3)CC1)n2CCO | 3.16 µM (active) | – |
| Cc1oc2ccc(O)c(CN3CCCCC3)c2c1C(=O)Nc1cccc(C(F)(F)F)c1 | 28.2 µM (active) | – |
| NCC[C@H](O)C(=O)N[C@@H]1C[C@H](N)[C@@H](O[C@H]2O[C@H](CN)[C@@H](O)[C@H](O)[C@@H]2O)[C@H](O)[C@@H]1O[C@H]1O[C@H](CO)[C@@H](O)[C@H](N)[C@@H]1O | – | -2.32% [at 0.575 µM] |
| Cc1oc2ccc(O)c(CN3CCOCC3)c2c1C(=O)Nc1cccc(Cl)c1C | inactive | – |
| CC(OC(=O)c1cccc(S(=O)(=O)N2CCOCC2)c1)C(=O)NCC1CCCCC1 (configuration not stated) | inactive | – |
| O=C(CCN1Cc2ccccc2OC(c2ccccc2)C1)N[C@@H]1CS(=O)(=O)C[C@H]1O (some centres not stated) | inactive | – |
| CC(OC(=O)c1ccc([N+](=O)[O-])cc1)C(=O)NCC1CCCCC1 (configuration not stated) | inactive | – |
| CC(=O)Oc1ccccc1C(=O)Nc1ncc([N+](=O)[O-])s1 | 39.8 µM (active) | – |
| CC(=O)Nc1ccc(-c2csc(NC(=O)Nc3ccccc3)n2)cc1 | 15 µM (active) | – |

| Compound | Potency | activity change, negative = cytotoxicity |
| --- | --- | --- |
| CN[C@@H]1[C@@H](O)[C@@H](O[C@@H]2[C@H](O)[C@H](O[C@H]3OC(CN)=CC[C@H]3N)[C@@H](N)C[C@H]2N)OCC1(C)O (some centres not stated) | inactive | – |
| O=C(Nc1ccncc1)c1ccccc1[N+](=O)[O-] | inactive | – |
| CN1CCN(c2nc3c(c(=O)[nH]c(=O)n3C)n2Cc2cccc3ccccc23)CC1 | inactive | – |
| Cc1csc(NC(=O)Nc2ccccc2[N+](=O)[O-])n1 | inactive | – |
| CC(=O)Nc1ccc(-c2cn3cccnc3n2)cc1 | inactive | – |
| COCc1cccc(-c2csc(C(O)c3ccc(F)cc3)n2)c1 (configuration not stated) | inactive | – |
| COc1ccccc1NC(=O)c1oc2ccccc2c1NC(=O)COc1ccccc1OC | inactive | – |
| CCCCN1CC(COCc2ccccc2)OCCS1(=O)=O (configuration not stated) | inactive | – |
| COC(=O)/C=C(/C)N | inactive | – |
| COc1cc(C(=O)OC(C)C(=O)NCC2CCCCC2)cc(NC(=O)c2ccco2)c1OC (configuration not stated) | 31.6 µM (active) | – |
| O=C(CSC1=NCCS1)Nc1nc(-c2ccccc2)cs1 | inactive | – |
| COCCN1CCN(C(=O)c2sc3ncnc(NCC4CCCO4)c3c2C)CC1 (configuration not stated) | inactive | – |
| CO[C@]1(NC(=O)CSC(F)F)C(=O)N2C(C(=O)O)=C(CSc3nnnn3CCO)CO[C@H]21 | inactive | – |
| CCCCC[C@H](C)N1C[C@@H](COCc2ccccc2)Oc2cc(N3CC[C@@H](N(C)C)C3)ccc2S1(=O)=O | 25.1 µM (active) | – |
| CC(C)(C)S(=O)N1Cc2cc(C(=O)NCCCN3CCOCC3)nc(-c3cccc(-c4cc5ccccc5o4)c3)c2[C@H]1CCO (some centres not stated) | inactive | – |
| CCN1CCN(Cc2c(O)ccc3oc(C)c(C(=O)Nc4ccc(C)cc4C)c23)CC1 | inactive | – |
